From PubChem BioAssay (EPA / NIEHS)
Active and inactive are the calls of the source. The calls were made as follows: active = hit-call score of the fitted dose curve at least 0.9, where 1 is the maximum; inactive = score below 0.9.

Assay: ATG_PXRE_CIS: Attagene CIS-FACTORIAL HepG2 Assay for human Pregnane X Receptor Element (PXRE) (AID 2282957)
Details: HepG2 Attagene CIS-FACTORIAL PXRE reporter, mRNA; actives raise or lower the signal
Procedure: ATG_CIS is a cell-based, multiplexed-readout assay that uses HepG2, a human liver cell line, with measurements taken at 24 hours after chemical dosing in a 24-well plate.ATG_PXRE_CIS is one of 52 assay component(s) measured or calculated from the ATG_CIS assay. It is designed to make measurements of mRNA induction, a form of inducible reporter, as detected with fluorescence intensity signals by Reverse transcription polymerase chain reaction (RT-PCR) and Capillary electrophoresis technology.Data from the assay component ATG_PXRE_CIS was analyzed into 1 assay endpoint. This assay endpoint, ATG_PXRE_CIS, was analyzed with bidirectional fitting relative to DMSO as the negative control and baseline of activity. Using a type of inducible reporter, measures of mRNA for gain or loss-of-signal activity can be used to understand the reporter gene at the transcription factor-level as they relate to the gene NR1I2. Furthermore, this assay endpoint can be referred to as a primary readout, because this assay has produced multiple assay endpoints where this one serves a reporter gene function. To generalize the intended target to other relatable targets, this assay endpoint is annotated to the nuclear receptor intended target family, where the subfamily is non-steroidal.
Human liver HepG2 cells are transiently transfected with multiple reporter transcription units (MRTUs) in 6-well plates using FuGene 6 reagent (Roche; 3 ml FuGene/1 mg DNA). The MRTU constructs are regulated by a cis-regulating element (promoter). […] A major difference between the CIS and TRANS system is that in CIS activities of endogenous TFs are measured, whereas the TRANS assay evaluates changes in activities of exogenous, chimeric NR-Gal4 proteins. […] At the end of 24 hour incubation, total RNA was isolated using TriZol reagent (Invitrogen). The isolated RNA is then reverse-transcribed using oligo(dT) primer and Mo-MLV reverse transcriptase (Invitrogen) with DNAse I (Ambion) treatment for 30 min. The one-tenth of the produced cDNA was amplified by PCR using Taq DNA polymerase (Invitrogen) and two reporter sequence-specific primers. The PCR products were fluorescently labeled by primer extension with 6-arboxyfluorescein (6-FAM) 5'-labeled reporter sequence-specific primer (2 min at 95 C, 20 s at 68 C and 10 min at 72 C) and these products were digested with 5U of HpaI (New England Biolabs) for 2h at 37 C. The fragments were purified using Qiaquick PCR columns (Qiagen), analyzed on an ABI 3130xL genetic analyzer (Applied Biosystems) with peak positions identified by using a set of X-rhodamine (ROX)-labeled MapMarker1000 molecular weight standards (BioVentures). The raw capillary electrophoresis data was processed using Attagraph software (Attagene).
In the case of CN1CCCC1, the outcome is reported as “inactive”.
For OCCOCCOCCOCCOCCO, the outcome was “inactive”.
In the case of O=C(Oc1ccccc1)c1ccccc1, the outcome is reported as “inactive”.
With CCCCCCCCCC/C=C/C1CC(=O)OC1=O (stereo not given) the outcome was “inactive”.
For CCCCCCC1CCCC(=O)O1 (stereo not given), the AC50 was 37.5 µM (active).
For COC(=O)CCSCCC(=O)OC, the outcome was “inactive”.
For c1cc[c]([Bi]([c]2ccccc2)[c]2ccccc2)cc1, the AC50 was 4.08 µM (active).
For CCOC(=O)CC(=O)OCC, the outcome was “inactive”.
With NC(N)=Nc1nc(CSCCC(N)=NS(N)(=O)=O)cs1 the outcome was “inactive”.
For O=C(OCc1ccccc1)c1ccccc1, the AC50 was 26.4 µM (active).
For CO[Si](CCCNCCN)(OC)OC, the AC50 was 37.3 µM (active).
In the case of CC(C)CC(=O)CC(C)C, the outcome is reported as “inactive”.
For Cc1ccccc1S(N)(=O)=O, the outcome was “inactive”.
In the case of CCCCNC(N)=O, the AC50 is reported as 68.7 µM (active).
For Cc1cc(-n2nc3ccc(Cl)cc3n2)c(O)c(C(C)(C)C)c1, the AC50 was 2.86 µM (active).
For COc1ccccc1OCC(O)CO (stereo not given), the outcome was “inactive”.
With CCc1cc(C(N)=S)ccn1 the AC50 was 157 µM (active).
In the case of NCc1ccccc1, the outcome is reported as “inactive”.
In the case of CCC(C)C1N=C(C)C(C)S1 (stereo not given), the AC50 is reported as 3.25 µM (active).
For C=CCOCC(CC)(CO)COCC=C, the AC50 was 47.1 µM (active).
For F[B-](F)(F)F, the outcome was “inactive”.
For CC/C=C\CC/C=C/C(OCC)OCC, the AC50 was 4.02 µM (active).
With CC/C=C\CCO the AC50 was 29.3 µM (active).
For CCCCn1cc[n+](C)c1, the outcome was “inactive”.
In the case of Clc1ccccn1, the outcome is reported as “inactive”.
In the case of C=CC(C)(CCC=C(C)C)OC(=O)c1ccccc1 (stereo not given), the AC50 is reported as 6.33 µM (active).
With Cc1ccnc(N)c1 the AC50 was 44.6 µM (active).
With OCCc1ccccn1 the outcome was “inactive”.
In the case of COCCCN, the outcome is reported as “inactive”.
In the case of CC1=C(CC(=O)O)c2cc(F)ccc2/C1=C\c1ccc(S(C)=O)cc1 (stereo not given), the AC50 is reported as 5.37 µM (active).
For C/C=C(\C)C(=O)OCC/C=C\CC, the outcome was “inactive”.
For Nc1nnc(-c2ccc([N+](=O)[O-])o2)o1, the outcome was “inactive”.
In the case of C=C1CC[C@H]2C[C@@H]1C2(C)C, the AC50 is reported as 11.5 µM (active).
For C[Si](C)(C)O[Si](C)(C)O[Si](C)(C)C, the outcome was “inactive”.
For OCCN(CCO)c1cccc(Cl)c1, the AC50 was 52.4 µM (active).
With CC/C=C\CCCCCO the AC50 was 78.4 µM (active).
With CC(=O)CCc1ccccc1 the outcome was “inactive”.
For COC(=O)[C@]1(C)CCC[C@@]2(C)[C@H]1CC=C1C=C(C(C)C)CC[C@@H]12, the AC50 was 3.48 µM (active).
With CCCCCCCC#N the outcome was “inactive”.
In the case of N#CCN(CC#N)CCN(CC#N)CC#N, the outcome is reported as “inactive”.
